Screening results as filed in PubChem BioAssay.
tim23-1 inh – growth inhibitors of tim23-1 mutant yeast, primary screen, luminescence, uHTS; S. cerevisiae tim23-1 growth, BacTiter-Glo luminescence, 24 h; inhibition, % at 20 µM; 1.3% of 330,000 active; AID 463212, 2010;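 active means growth inhibition of the mutant yeast at or above 50%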;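 further: temperature-sensitive mutant grown at 25 °C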
Beta2AR agonist – beta2AR agonists driving receptor internalization, primary screen, cell-based, FAP fluorogen, flow cytometry; response, % (test concentration not listed); Am2.2-beta2AR cells; AID 504454, 2011; Beta-2 adrenergic receptor (Homo sapiens), P07550; 0.43% of 340,000 active;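 active means response above a set limit, near 3 SD of response in nonfluorescent compounds, cut at about 42% in these data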
Target sequence (P07550 whole entry, looked up): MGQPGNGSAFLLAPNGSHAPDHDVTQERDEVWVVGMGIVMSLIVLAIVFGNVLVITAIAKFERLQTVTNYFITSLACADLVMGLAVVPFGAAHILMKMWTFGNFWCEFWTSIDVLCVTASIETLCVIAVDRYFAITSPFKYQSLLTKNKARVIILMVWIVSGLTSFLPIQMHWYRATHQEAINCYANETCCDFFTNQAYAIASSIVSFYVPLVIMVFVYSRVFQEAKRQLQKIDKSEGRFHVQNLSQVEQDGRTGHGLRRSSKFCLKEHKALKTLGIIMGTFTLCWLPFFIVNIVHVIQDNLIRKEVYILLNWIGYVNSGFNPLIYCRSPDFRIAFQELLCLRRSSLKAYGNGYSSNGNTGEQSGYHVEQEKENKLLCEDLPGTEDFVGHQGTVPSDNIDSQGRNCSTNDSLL
TIM10 inh – growth inhibitors of isogenic TIM10 control yeast, primary screen, counter-screen for tim10-1 yeast inhibitor project, luminescence, uHTS; S. cerevisiae TIM10 strain growth, BacTiter-Glo luminescence, 24 h; AID 463195, 2010; inhibition, % at 10 µM; 1.4% of 330,000 active;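 active means inhibition of 40% or more at the single tested concentration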;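 further: wild-type TIM10 isogenic control strain grown at permissive 25 °C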
PfHsp90 yeast 2 – growth inhibition of PfHsp90-expressing yeast, primary screen, antimalarial PfHsp90 inhibitor project, S. cerevisiae, BacTiter-Glo luminescence, single point, set 2. 0.32% of 310,000 active. inhibition, % at 9.4 µM. BacTiter-Glo ATP, 48 h; yeast lacking PDR1 and PDR3 efflux regulators. AID 504621, 2011;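 active means every replicate shows inhibition above about 80%, whatever the replicate mean, limit read from the data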
tim10-1 inh – growth inhibitors of tim10-1 mutant yeast, primary screen, luminescence, uHTS | S. cerevisiae tim10-1 ts strain growth, BacTiter-Glo, 24 h | inhibition, % at 20 µM | 2.2% of 330,000 active | AID 463190, 2010;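 active means inhibition of at least 40%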;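 further: mutant grown at 25 °C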
tim10-1 conf – growth inhibitors of tim10-1 mutant yeast, confirmation, single concentration, luminescence, S. cerevisiae | 56% of 7,400 active | shares compounds with tim10-1 inh | inhibition, % at 20 µM | AID 463213, 2010 | S. cerevisiae tim10-1 ts strain growth, BacTiter-Glo, 24 h;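 active means inhibition of yeast growth at or above a set limit in either of two repeat tests at 20 µM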;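 further: tim10-1 mutant grown at permissive 25 °C to find synthetic lethal compounds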
TIM10 conf – growth inhibitors of wild-type TIM10 yeast, confirmation, counter-screen for tim10-1 synthetic lethality project, single concentration, luminescence, S. cerevisiae; AID 463215, 2010; 63% of 4,600 active; S. cerevisiae tim10 strain growth, BacTiter-Glo luminescence, 24 h; shares compounds with TIM10 inh; inhibition, % at 10 µM;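 active means inhibition of yeast growth at or above a set limit in either of two replicates at 10 µM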; further: this counterscreen used the strain with wild-type TIM10
tim23-1 confirm – tim23-1 mutant yeast growth inhibitors, confirmation, luminescence, single concentration; shares compounds with tim23-1 inh; S. cerevisiae tim23-1 growth, BacTiter-Glo luminescence, 24 h; inhibition, % at 20 µM; 83% of 4,400 active; AID 463218, 2010;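 active means inhibition above about 39% in either of two replicate wells at 20 µM, limit read from the data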;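 further: temperature-sensitive tim23-1 mutant grown at 25 °C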
Of the large screens only hits and unclear results are named; the others gave an inactive call (follow-up assays come after a bar, where shown). Rows were chosen to be rich in hits. Some 3.8% of all compounds tested hit in one or more screens of this group.

O=C(C1CC1)N1CCc2cc(S(=O)(=O)N3CCN(c4ccccc4)CC3)ccc21	none
CCCCn1nnc(NC(=O)c2ccc(-c3cccc(Cl)c3)o2)n1	tim23-1 inh 72, TIM10 inh 45, tim10-1 inh 50 | tim10-1 conf 51 | TIM10 conf 47 | tim23-1 confirm 74
Fc1ccc(NC(=S)Nc2ccccc2OC(F)F)cc1Cl	none
COc1ccc(S(=O)(=O)N2CCN(C(=O)c3cc4c(s3)CCCC4)CC2)cc1	tim23-1 inh 50, tim10-1 inh 54 | tim10-1 conf 39 | tim23-1 confirm 57
CCOC(=O)C1=C(C)N=c2s/c(=C/c3ccc(OCC(=O)O)c(OC)c3)c(=O)n2C1c1ccc(Cl)cc1 (stereo unspecified)	tim23-1 inh 50, tim10-1 inh 56 | tim10-1 conf 46 | tim23-1 confirm 53
O=C(O)c1ccc2c(c1)C(=O)N(CCc1ccccc1)C2=O	none
CCOc1ccc(NS(=O)(=O)c2cccc(C(=O)N3CCN(C/C=C/c4ccccc4)CC3)c2)cc1	none (no result: tim23-1 inh, TIM10 inh, tim10-1 inh)
Nc1ccccc1/C=C/c1ccccc1N	none (no result: tim23-1 inh, TIM10 inh, tim10-1 inh)
Cc1ccc(O)c(N=Cc2cc(Cc3ccccc3)cc([N+](=O)[O-])c2O)c1	tim23-1 inh 51.4, PfHsp90 yeast 2 100.9, tim10-1 inh 52.1 | tim10-1 conf inactive | tim23-1 confirm 61.1
CC(=O)Nc1ccc(S(=O)(=O)N(C)c2ccc(OCC(=O)NCCc3ccccc3F)cc2)cc1	none (no result: tim23-1 inh, TIM10 inh, tim10-1 inh)
CCN1CCN(Cc2c(C(=O)N/N=C(\C)c3ccc(Cl)c(Cl)c3)nnn2-c2nonc2N)CC1	none (no result: Beta2AR agonist, PfHsp90 yeast 2)
O=C(NC(=S)Nc1cc(Cl)ccc1N1CCOCC1)c1ccccc1[N+](=O)[O-]	tim23-1 inh 56, TIM10 inh 45, tim10-1 inh 51 | tim10-1 conf 50 | TIM10 conf 47 | tim23-1 confirm 55
CN1C(=O)/C(=C\C(=O)c2cccs2)c2ccccc21	tim23-1 inh 84, TIM10 inh 85, tim10-1 inh 47 | tim10-1 conf 70 | TIM10 conf 81 | tim23-1 confirm inactive
S=c1[nH]nc(-c2ccco2)n1/N=C/C(Cl)=C/c1ccccc1	none
COc1cccc(C(=O)Oc2c(CN3CCOCC3)cc(Cl)c3cccnc23)c1	tim23-1 inh 50.7, TIM10 inh 44.2, tim10-1 inh 43.1 (no result: PfHsp90 yeast 2) | tim10-1 conf 33.5 | TIM10 conf inactive | tim23-1 confirm 47.8
CCN(CC)C(=O)[C@H]1C[C@H](CC(=O)NCCN2CCOCC2)C(=O)N2CCc3c([nH]c4cc(CCC(=O)N(C)C)ccc34)[C@]12C	none
Cc1cc(SCC(=O)NCC(c2cccs2)N2CCOCC2)c(C)cc1Br (stereo unspecified)	none
CC(/C=N/n1c(COc2ccccc2)n[nH]c1=S)=C\c1ccccc1	tim23-1 inh 51, tim10-1 inh 43 | tim10-1 conf inactive | tim23-1 confirm 50
COc1ccc(OC)c(NC(=O)c2ccccc2OC(C)=O)c1	tim23-1 inh 54.0, tim10-1 inh 62.4 | tim10-1 conf 32.2 | tim23-1 confirm 49.5
O=C(Nc1ccc(F)cc1)C1C(c2ccccc2)C1(Cl)Cl (stereo unspecified)	tim23-1 inh 59.2, TIM10 inh 41.4, tim10-1 inh 48.3 | tim10-1 conf 38.7 | TIM10 conf inactive | tim23-1 confirm 40.3
CCN(Cc1cc2ccccc2[nH]c1=O)S(=O)(=O)c1ccccc1	none
O=C(COC(=O)c1cc(Cl)ccc1O)NCCC1=CCCCC1	none
COc1cc(C(=O)Oc2cccc(C=O)c2)cc(OC)c1OC	none
CC(=C/c1ccccc1)/C=N/n1c(C)n[nH]c1=S	none
COc1cccc2oc3ccc(C#Cc4ccccn4)cc3c(=O)c12	tim23-1 inh 75, TIM10 inh 56, tim10-1 inh 41 | tim10-1 conf 53 | TIM10 conf 38 | tim23-1 confirm 70
CC1CCCCN1C(=O)CN1CCN(S(=O)(=O)c2ccc(Br)cc2Cl)CC1 (stereo unspecified)	tim23-1 inh 52, tim10-1 inh 43 | tim10-1 conf inactive | tim23-1 confirm 43
N/C(=N\OC(=O)c1ccc(Cl)cc1Cl)c1cccnc1	tim23-1 inh 51.9, TIM10 inh 51.0, tim10-1 inh 58.5 (no result: PfHsp90 yeast 2) | tim10-1 conf 55.3 | TIM10 conf 35.9 | tim23-1 confirm 42.1
O=C(C#Cc1ccccc1)Nc1ccc(F)cc1	none
COc1ccccc1NC(=S)N(Cc1cccnc1)Cc1ccccc1Cl	none
NC(=O)c1[nH]cnc1N	none
COc1ccccc1C/C(N)=N/OC(=O)c1ccc(C)c([N+](=O)[O-])c1	tim23-1 inh 75.2, TIM10 inh 85.7, tim10-1 inh 69.1 | tim10-1 conf 42.8 | TIM10 conf 85.9 | tim23-1 confirm 41.5
O=c1n(Cc2ccc(Cl)cc2)c2sc3c(c2c2ncnn12)CCCC3	tim23-1 inh 68.3, tim10-1 inh 43.6 | tim10-1 conf inactive | tim23-1 confirm 58.2
Cc1cc(Cl)ccc1OCCNC(=S)NC(=O)c1cccnc1	none
CCOC(=O)N1C(=O)[C@](c2ccc(Cl)cc2)(C(C)C)N1C(=O)OCC	tim23-1 inh 61.2, tim10-1 inh 42.5 | tim10-1 conf 41.8 | tim23-1 confirm 56.1
CCCC(=O)Oc1c(S(=O)(=O)c2ccc(C)cc2)c(C)nn1C(C)(C)C	none
CCn1c(-c2csc3c2CCCC3)n[nH]c1=S	none
COc1cccc2cc(C(=O)CS(=O)(=O)c3ccc(C(C)(C)C)cc3)c(=O)oc12	tim23-1 inh 52, tim10-1 inh 48 | tim10-1 conf inactive | tim23-1 confirm 54
Cc1cc(-c2n[nH]c(=S)n2/N=C/C(Cl)=C/c2ccccc2)n[nH]1	tim23-1 inh 54, TIM10 inh 54, tim10-1 inh 51 | tim10-1 conf 47 | TIM10 conf inactive | tim23-1 confirm 48
Cc1cccc(N=N/C(=C\O)C(=O)c2ccc(Br)cc2)c1	tim23-1 inh 64, tim10-1 inh 57 | tim10-1 conf 52 | tim23-1 confirm 44
COC(=O)c1cc(C)[nH]c2c(C)cc3nc4ccccc4c3c12	tim23-1 inh 59.3, tim10-1 inh 50.4 | tim10-1 conf 42.1 | tim23-1 confirm inactive
